The values below come from the supplement of paper PMC10127200.

The test concerns DU145. In words: Euclidean distance of Cell Painting phenotypic profile (signed KS, 77 features) to DMSO centroid (dimensionless distance); 5 or 10 uM (library dependent); higher = stronger phenotypic change vs DMSO (phenoactivity). Conditions: 48 h. The method in brief:
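Phenoactivity is computed as Euclidean distance to the median vehicle profile. The profiles, drawn from 77 Harmony features scored as signed Kolmogorov-Smirnov statistics versus same-plate vehicle wells, were corrected for plate position, correlation-weighted and replicate-averaged at the top dose. Stained cells were imaged confocally at 20X (9 fields/well) after 48 h with library compounds at 10 or 5 uM, 0.1% DMSO final, in five cancer lines and a healthy fibroblast line.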
Molecule `Cc1cccc(-c2[nH]c(C(C)(C)C)nc2-c2ccc3c(c2)OCO3)n1` displayed an Euclidean distance of 0.978.
The figure for `CCOC(=O)CC(=O)N1CCSC1COc1ccccc1OC` (stereo not given) [Moguisteine] is 1.1; for `CCNC(=O)[C@@H]1CCCN1C(=O)[C@H](CCCNC(=N)N)NC(=O)[C@H](CC(C)C)NC(=O)[C@@H](CC(C)C)NC(=O)[C@H](Cc1ccc(O)cc1)NC(=O)[C@H](CO)NC(=O)[C@H](Cc1c[nH]c2ccccc12)NC(=O)[C@H](Cc1c[nH]cn1)NC(=O)[C@@H]1CCC(=O)N1` [Leuprorelin Acetate] it is 1.17.
Molecule `C=C[C@]1(C)C[C@@H](OC(=O)CS[C@@H]2C[C@H]3CC[C@@H](C2)N3C)[C@]2(C)[C@H](C)CC[C@]3(CCC(=O)[C@H]32)[C@@H](C)[C@@H]1O` [Retapamulin] displayed an Euclidean distance of 1.32.
For `CN(C)N(C)C(=O)[C@@]1(Cc2ccccc2)CCCN(C(=O)[C@@H](Cc2c[nH]c3ccccc23)NC(=O)C(C)(C)N)C1` [Anamorelin] the value was 0.841; for `Cn1cc(-c2cnn3c(N)c(Br)c([C@@H]4CCCNC4)nc23)cn1`, 1.19; for `CCCC(CCC)C(N)=O` [Valpromide], 1.
For `COc1ccc(C2CC(=O)c3c(O)cc(OC4OC(COC5OC(C)C(O)C(O)C5O)C(O)C(O)C4O)cc3O2)cc1OC` (stereo not given) [Methyl-Hesperidin] the value was 1.16.
For `CC1(C)S[C@@H]2[C@H](NC(=O)[C@H](N)c3ccccc3)C(=O)N2[C@H]1C(=O)OCOC(=O)[C@@H]1N2C(=O)C[C@H]2S(=O)(=O)C1(C)C` [Sultamicillin] the value was 0.805; for `O=c1[nH]c(=O)n([C@H]2C[C@H](O)[C@@H](CO)O2)cc1I` [Idoxuridine], 2.3.
